High-throughput results from PubChem BioAssay.
ELG1 repair inh: qHTS screen for small molecules that inhibit ELG1-dependent DNA repair in human embryonic kidney (HEK293T) cells expressing luciferase-tagged ELG1 | HEK293T ELG1-luciferase reporter, luminescence, 16 h; DNA damage induced by 5-fluorouridine | 330,000 compounds, 2.3% hits | Potency, µM (highest dose often 46.1 µM), for the others: at the highest dose activity change, negative = inhibition, most hits filed as inhibitors | AID 504467, 2011; further: on the % scale 0 is the no-effect control and ±100 the full control effect; nearly all actives have a fitted effect of over 55% in size
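5-Fluorouridine DNA damage + compound/DMSO, 2,000 cells/well, 16 h, 37 °C/5% CO2. ONE-Glo, 30 min RT, luminescence. Readout = decrease in reporter signal.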
SW480 rerep: A quantitative high throughput screen for small molecules that induce DNA re-replication in SW480 colon adenocarcinoma cells; SW480 DNA re-replication, Hoechst DNA content imaging, 48 h; Potency, µM (highest dose often 46.1 µM), without a hit: at the highest dose re-replication activation, hits mostly activators; 340,000 compounds, 1.8% hits; further: % of control where 0% means no effect; nearly all actives have a fitted effect of over 55% in size
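Treated cells incubate 48 hr (37 C, 5% CO2), are stained 40 min with Hoechst, and nuclear fluorescence is enumerated; a rise in nuclei with high DNA signal marks re-replication.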
KB-3-1 tox: qHTS assay for MDR1-selective chemotherapeutics: Primary screen using the parental adenocarcinoma cell KB-3-1; KB-3-1 viability, CellTiter-Glo ATP luminescence, 72 h; Potency, µM (highest dose often 46.1 µM), actives largely listed as cytotoxic; 400,000 compounds, 1.4% hits; AID 1347075, 2019; further: on the % scale 0 is the no-effect control and ±100 the full control effect; nearly all actives have a fitted effect of over 60% in size
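Using CellTiter-Glo luminescence, growth of non-resistant KB-3-1 adenocarcinoma cells is assessed 72 h after pin-tool compound addition at 37 °C. Normalized responses across the concentration series yield fitted curves.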
KB-V1 cytotox: qHTS assay for MDR1-selective chemotherapeutics: Primary screen using the drug-selected MDR subline cells KB-V1. KB-V1 MDR cells viability, CellTiter-Glo, 72 h. Potency, µM (top dose mostly 46.1 µM), most hits filed as cytotoxic. 400,000 compounds, 3.4% hits. AID 1347076, 2019; further: on the % scale 0 is the no-effect control and ±100 the full control effect; nearly all actives have a fitted effect of over 60% in size
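KB-V1 MDR subline cells in DMEM (phenol-red free, 10% FBS) exposed to compounds in qHTS concentration series for 72 h at 37 degrees C. Viability read by CellTiter-Glo luminescence; concentration-effect curves fitted after normalization and correction.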
MCF10A rereplic: A quantitative high throughput screen for small molecules that induce DNA re-replication in MCF 10a normal breast cells; MCF 10A DNA re-replication, Hoechst nuclear intensity, 48 h; Potency, µM (doses to about 46.1 µM), inactives show at the highest dose activity, positive = re-replication, most hits filed as activators; 350,000 compounds, 2.9% hits; AID 624296, 2012; further: % of control where 0% means no effect; nearly all actives have a fitted effect of over 50% in size
Active calls of the source: *; i = inactive; u = inconclusive; x = not tested or not shown; [ ] = dose if it differs, or a comment. Most compounds without a hit are left out; they make up all but 8.1% or so of the library. The call rests on the fitted dose curve; in most records, active means well fitted curve in the direction sought with a large enough effect; inconclusive means small, poorly fitted or top-dose-only effect, or another doubt; inactive means no such curve, though single readings can be large; an effect the other way counts as inactive or inconclusive. Potency means the concentration at half of the fitted maximal effect.

SMILES | ELG1 repair inh | SW480 rerep | KB-3-1 tox | KB-V1 cytotox | MCF10A rereplic
CCOC(=O)c1cnc2c(ccc3ccccc32)c1Nc1ccc(Cl)cc1 | x | x | i | i | x
Cn1c(=O)c2c(nc(NCCOc3ccc(C(C)(C)C)cc3)n2C)n(C)c1=O | -18% | -691% | i | i | 16µM*
COc1ccccc1N1CCN(C(=O)c2oc3c(c2C)C(=O)CC(C)(C)C3)CC1 | 21µM* | -6% | i | u | -4%
CCOCc1cc(CN2CCCC(CNC(=O)c3ccco3)C2)ccc1OC (stereo not given) | 11% | -4% | i | i | 0%
CN(C)CCNCCCNc1c2ccccc2nc2cccc([N+](=O)[O-])c12 | x | u | 0.016µM* | i | u
Cc1cc2oc(=O)cc(CN3CCN(S(=O)(=O)/C=C/c4ccccc4)CC3)c2cc1C | -21% | 15% | i | 2.6µM* | 3%
O=C(c1ccco1)N1CCN(c2nc(C3CC3)nc3c2nnn3Cc2ccccc2Cl)CC1 | u | 0% | u | u | 10%
O=C(O)COc1ccccc1C(Nc1ccccn1)c1cc(Cl)c2cccnc2c1O (stereo not given) | -1% | -2% | i | i | 18µM*
Oc1c(CN2CCCCC2)ccc2cccnc12 | x | 5.2µM* | u | u | 112%
COc1ccc(-c2ccc(SCC(=O)NCc3ccco3)nn2)cc1OC | 29% | -7% | i | 9.2µM* | 12%
CCOc1cc(CN2CCN(c3cccc(C(F)(F)F)c3)CC2)ccc1OC | 26µM* | -3% | i | u | -3%
COc1cccc(/C=N/NC(=S)NC2CC3CCC2C3)c1OC (stereo not given) | u | -16% | i | i | 0%
Cc1nc2ccccc2nc1/C=C/c1ccc(N(C)C)cc1 | x | x | 5.2µM* | u | x
O=c1c2sc3ccccc3c2n(Cc2cccc(F)c2)c(=O)n1Cc1ccccc1 | x | x | i | i | x
Cc1cccc(C(=O)c2cnc3ccccc3c2-c2ccccc2)c1 | u | 7% | i | u | 23µM*
COc1cccc(NS(=O)(=O)c2ccc3[nH]cc(C(=O)N4CCCCCC4)c(=O)c3c2)c1 | x | x | i | i | x
Cc1ccc(N=C2N=C(N)c3ccccc32)cc1C | x | 5% | u | u | u
O=C(Nc1c(C(=O)N2CCOCC2)cnn1-c1ccccc1)c1ccccc1F | -6% | 2% | i | i | 6%
CC(C)CSc1nc2ccccc2[nH]1 | u | u | i | u | 0.58µM*
CCNc1nc(NCC)nc(OCC(=O)O)n1 | -4% | -7% | i | i | 4%
COc1ccc(Oc2c(C=O)c3ccccc3n2C)cc1 | -11% | 14% | i | i | 7%
CCNc1nc(NCC)nc(SCCOC(=O)Nc2ccc(Cl)cc2Cl)n1 | u | -2% | i | i | 18µM*
CCOc1ccccc1C(=O)Nc1ccccc1-c1ccccc1 | -17% | 14% | u | 15µM* | 21µM*
Cc1nc(NC(=O)CN(C)S(=O)(=O)c2ccc(Br)cc2)sc1C | u | -5% | i | 18µM* | -2%
C/C(=N/NC(N)=S)c1ccc(Br)s1 | -2% | u | u | 8.2µM* | 0%
SMILES | ELG1 repair inh | SW480 rerep | KB-3-1 tox | KB-V1 cytotox | MCF10A rereplic
O=C(Nc1cc(Sc2ccccn2)cc([N+](=O)[O-])c1)c1cccc(Cl)c1 | 6.5µM* | -2% | u | u | 29%
COc1ccccc1N1CCN(C(=O)C(C)N(c2ccc(C)c(C)c2)S(C)(=O)=O)CC1 (stereo not given) | u | 2% | i | i | 2%
COc1ccccc1C1C2=C(CC(C)(C)CC2=O)N(CC(=O)O)C2=C1C(=O)CC(C)(C)C2 | -2% | -33% | i | i | 21µM*
Cc1ccc(NC(=O)C2(c3ccccc3)CC2(Cl)Cl)cc1C (stereo not given) | u | 4% | i | i | 21µM*
O=C(Nc1sc2c(c1C(=O)NCc1ccco1)CCCC2)c1ccc2c(c1)OCO2 | u | 2% | i | 15µM* | u
O=C(COc1ccc2c(c1)CCC2)N1CCN(c2cccc(C(F)(F)F)c2)CC1 | 2% | 0% | i | i | -8%
CCCCN(C(=O)c1cc(S(=O)(=O)N2CCOCC2)ccc1Cl)c1c(N)n(CC(C)C)c(=O)[nH]c1=O | 13% | -2% | i | i | 0%
CS(=O)(=O)N1CCN(C2CCN(Cc3ccccc3)CC2)CC1 | 6% | -4% | i | i | -4%
Cc1cccc(Nc2nc(-c3ccccc3)c(C(=O)Nc3cccnc3)s2)c1 | 13µM* | 16µM* | u | u | 23µM*
COc1ccc(-n2c(SC(C)C(=O)Nc3ncc(Cl)cc3Cl)nc3ccccc32)cc1 (stereo not given) | 13% | u | 21µM* | 2.1µM* | u
CCOc1ccc(C2C3=C(CC(C)(C)CC3=O)N(CC(=O)O)C3=C2C(=O)CC(C)(C)C3)cc1OCC | u | -8% | i | i | 0.82µM*
Cc1[nH]c2ccccc2c1CN1CCC(Cc2ccccc2)CC1 | u | u | i | 18µM* | 21%
COc1ccc(NC(=O)c2ccccc2[N+](=O)[O-])cc1 | u | -1% | i | i | 3%
CCCc1cc(=O)[nH]c(Nc2cc(C)cc(C)c2)n1 | x | x | i | u | x
CCOC(=O)CN1CCC(C2(c3cc4ccccc4[nH]3)OCCO2)CC1 | x | x | i | i | x
CCCOc1ccc(N2CC(C(=O)Nc3ccc(N4CCOCC4)cc3)CC2=O)cc1 (stereo not given) | 8% | -17% | i | u | 1%
CCCCN(CC(=O)NCc1ccc(Cl)cc1)S(=O)(=O)c1ccc2c(c1)OCCO2 | 0% | -2% | i | 12µM* | u
Cc1cccc(NC(=O)Cn2nnc(C(=O)NCc3cccs3)c2N)c1C | -5% | 1% | i | i | 1%
CCOC(=O)/C=C/C(=O)Nc1nccs1 | 0% | u | i | i | 18µM*
CCOc1ccc(NC(=O)c2cc(OC)nc3ccccc23)cc1 | u | u | 1.2µM* | u | 23µM*
O=C(CNC(=O)c1ccc(Br)cc1)OCc1cc([N+](=O)[O-])cc2c1OCOC2 | 3% | 1% | i | i | 1%
